In ChEMBL document CHEMBL1201862, “PubChem BioAssay data set” (2004):
These assays gave more results; the selection is not random.

Molecular target: Acyl-homoserine lactone acylase PvdQ (Pseudomonas aeruginosa (strain LESB58)) (UniProt Q9I194)
Experiment: Pseudomonas aeruginosa growth inhibition with EDDHA – absorbance, plate reader, cherry-picks, dose response (AID 602389); call rule not given here
Format: functional

AbsAC35, active:
C#CCSc1ncc(-c2ccccc2)cn1 214 µM
N#Cc1cc(-c2ccccc2)cnc1Cl 74.1 µM
N#CN(Cc1ccccc1)Cc1ccccc1 477 µM
C=CCOC(=O)c1ccc(-n2cnc(C)n2)nc1 89.1 µM
COc1ccc(C2=C(C=O)Cc3ccccc3O2)cc1 210 µM
